In PubChem BioAssay AID624255 (Broad Institute, 2012):
Screen size: about 77,000 compounds; about 4,600 (6%) were called active. About 1% were inconclusive and are not listed. The sample holds actives, similar compounds and a random draw of the others, so the mix is not that of the screen.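 How the source made its calls: active means mean inhibition above about 93%, with at least 55% of replicates each passing it (limit read from the data, passing the limit was not always enough); inconclusive means only one of those two conditions holds; inactive means neither condition holds.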

Assay: growth inhibition of T. cruzi in host fibroblasts – cell-based, beta-gal Tulahuen parasites, NIH3T3 host, luminescence, primary screen (AID 624255)
Details: T. cruzi beta-gal in NIH3T3, GalScreen luminescence, 90 h; at 8.34 µM; stronger effect = higher value

Row | SMILES | inhibition
1 | CN(C)C(=O)c1ccc(-c2ccc([C@H]3[C@@H](CO)N4CCCCN(CC5CC5)C[C@H]34)cc2)cc1 | 108% (active)
2 | C[C@@H](NC(=O)C[C@@H]1C[C@H]2c3cc(NC(=O)C4CCC4)ccc3O[C@H]2[C@@H](CO)O1)c1ccccc1 | -32.2% (inactive)
3 | COc1ccc(NC(=O)N(C)C[C@H]2Oc3cc(-c4ccncc4)ccc3S(=O)(=O)N([C@@H](C)CO)C[C@H]2C)cc1 | 53.3% (inactive)
4 | C[C@@H]1CCCCO[C@@H](CN(C)S(=O)(=O)c2ccc(Cl)cc2)[C@H](C)CN([C@@H](C)CO)C(=O)c2cc(NC(=O)Cc3ccccc3)ccc2O1 | 98.6% (active)
5 | CNC(=O)C[C@H]1CC[C@H]2[C@@H](COc3ccc(NS(=O)(=O)c4ccc(F)cc4)cc3C(=O)N2C)O1 | 17.2% (inactive)
6 | COCC(=O)Nc1ccc2c(c1)[C@@H]1C[C@@H](CC(=O)N3CCN(C)CC3)O[C@H](CO)[C@@H]1O2 | -9.47% (inactive)
7 | CCC(=O)N(C)C[C@H]1Oc2cc(C#CCC(C)C)ccc2S(=O)(=O)N([C@H](C)CO)C[C@H]1C | 41.2% (inactive)
8 | C[C@@H](NC(=O)C[C@@H]1CC[C@H]2[C@@H](COC[C@@H](O)CN2C(=O)Nc2cccc(F)c2)O1)c1ccccc1 | 33.4% (inactive)
9 | O=C(Cc1ccccc1)N1CC[C@@H]2[C@H](CO)Nc3ccc(-c4ccccc4)cc3[C@@H]21 | 81.9% (inactive)
10 | COc1ccccc1C#Cc1cnc2c(c1)C(=O)N([C@@H](C)CO)C[C@H](C)[C@@H](CN(C)C(=O)CC1CC1)O2 | 92.8% (inactive)
11 | C[C@@H]1CN([C@@H](C)CO)C(=O)CCCn2nncc2CO[C@@H]1CN(C)Cc1ccccc1 | -1.5% (inactive)
12 | C[C@H]1CN([C@@H](C)CO)C(=O)c2c(c3ccccc3n2C)-c2ccccc2CO[C@H]1CN(C)S(=O)(=O)c1ccc(C#N)cc1 | 29.4% (inactive)
13 | CCC(=O)NC[C@H]1[C@@H](c2ccc(C3=CCCC3)cc2)[C@@H](CO)N1C(=O)C1CC1 | 21.5% (inactive)
14 | CC(C)NC(=O)Nc1ccc2c(c1)C(=O)N([C@@H](C)CO)C[C@H](C)[C@H](CN(C)S(=O)(=O)c1ccc(Cl)cc1)OCCCC[C@H](C)O2 | 106% (active)
15 | COCC(=O)N1CCCCN2[C@H](C1)[C@@H](c1ccc(-c3ccccc3)cc1)[C@@H]2CO | 53.8% (inactive)
16 | CCNC(=O)Nc1ccc2c(c1)C(=O)N(C)[C@@H]1CC[C@H](CC(=O)NC3CCCCC3)O[C@H]1CO2 | 36% (inactive)
17 | C[C@@H]1CCCCO[C@H](CN(C)C(=O)c2ccccc2)[C@H](C)CN([C@H](C)CO)C(=O)c2cc(N(C)C)ccc2O1 | 91.3% (inactive)
18 | O=C(CN1CCOCC1)N1CCCCN2[C@H](C1)[C@H](c1ccc(-c3ccccc3F)cc1)[C@@H]2CO | 26.1% (inactive)
19 | C[C@@H](NC(=O)[C@H]1[C@H](CO)[C@H]2Cn3c(cccc3=O)[C@@H]1N2Cc1cccnc1)c1ccccc1 | 50% (inactive)
20 | C/C=C/c1ccc([C@H]2[C@@H](C#N)N(C(=O)CN3CCOCC3)[C@@H]2CO)cc1 | 80.8% (inactive)
21 | COCC(=O)Nc1ccc2c(c1)C(=O)N(C)[C@H]1CC[C@H](CC(=O)Nc3ccccc3)O[C@H]1CO2 | 43.2% (inactive)

Row | SMILES | inhibition
22 | COc1ccc(S(=O)(=O)N(C)C[C@@H]2OCCCC[C@@H](C)Oc3ccc(N(C)C)cc3C(=O)N([C@@H](C)CO)C[C@@H]2C)cc1 | 46.8% (inactive)
23 | COc1cccc(S(=O)(=O)N(C)C[C@H]2Oc3cc(C#CCN(C)C)ccc3S(=O)(=O)N([C@H](C)CO)C[C@H]2C)c1 | 75.2% (inactive)
24 | COc1ccc(-c2ccc3c(c2)[C@H]2[C@H](CCN2C(=O)c2ccc4c(c2)OCO4)[C@@H](CO)N3)cc1 | 13.9% (inactive)
25 | C[C@H]1CN([C@@H](C)CO)S(=O)(=O)c2ccc(C#Cc3cccc(F)c3)cc2O[C@@H]1CN(C)S(=O)(=O)c1cn(C)cn1 | 102% (active)
26 | CO[C@H]1CN(C)C(=O)c2ccc(NS(C)(=O)=O)cc2OC[C@H](C)N(C(=O)C2CCC2)C[C@H]1C | 11% (inactive)
27 | CC(=O)N(C)C[C@@H]1[C@@H](c2ccc(-c3ccccc3F)cc2)[C@@H](CO)N1C(C)=O | 113% (active)
28 | CN1c2ccc(-c3ccc(F)cc3)cc2[C@@H]2[C@@H](CCN2C(=O)c2cccnc2)[C@H]1CO | 84% (inactive)
29 | O=S(=O)(c1ccc(F)cc1)N1CCCCN2[C@H](CO)[C@@H](c3ccc(C#CC4CCCC4)cc3)[C@H]2C1 | 88.5% (inactive)
30 | O=C(c1cccc(F)c1)N1CCCCN2[C@@H](CO)[C@H](c3ccc(-c4cncnc4)cc3)[C@@H]2C1 | 83.5% (inactive)
31 | CCC(=O)N1CCCCN2[C@H](C1)[C@@H](c1ccc(-c3ccc(F)cc3)cc1)[C@@H]2CO | 101% (active)
32 | C[C@@H]1CCCCO[C@H](CN(C)C(=O)Cc2ccccc2)[C@@H](C)CN([C@@H](C)CO)C(=O)c2cc(NC(=O)c3ccccc3)ccc2O1 | 46.7% (inactive)
33 | CCC(=O)N1C[C@H](C)[C@@H](OC)CN(C)C(=O)c2cc(NC(=O)c3cnccn3)ccc2OC[C@@H]1C | 11% (inactive)
34 | CN1[C@H](C(=O)N2CCc3ccccc3C2)[C@@H](CO)[C@@H]2Cn3c(ccc(-c4cncnc4)c3=O)[C@@H]21 | 79.8% (inactive)
35 | O=C(Nc1cccc(Cl)c1)N1C[C@@H]2[C@H](c3ccccc31)[C@H](CO)N2C(=O)C1CC1 | 45% (inactive)
36 | CCCNC(=O)C[C@H]1CC[C@@H]2[C@H](COC[C@H](O)CN2S(=O)(=O)c2ccccc2F)O1 | 11.7% (inactive)
37 | C[C@@H]1CN([C@H](C)CO)C(=O)c2cc(NC(=O)Nc3cccc4ccccc34)ccc2O[C@H]1CN(C)C(=O)Nc1ccccc1 | 45.7% (inactive)
38 | CS(=O)(=O)N1CCCCN2[C@H](CO)[C@H](c3ccc(-c4cccc(C#N)c4)cc3)[C@H]2C1 | 74.2% (inactive)
39 | C[C@@H]1CN([C@@H](C)CO)S(=O)(=O)c2ccc(C#CCN(C)C)cc2O[C@H]1CN(C)C(=O)C1CC1 | 94.7% (active)
40 | COCC(=O)Nc1ccc2c(c1)[C@@H]1C[C@H](CC(=O)NCc3ccc(Cl)cc3)O[C@H](CO)[C@@H]1O2 | 0.832% (inactive)
41 | C[C@H](CO)N1C[C@H](C)[C@@H](CN(C)S(=O)(=O)c2ccc(F)cc2)Oc2cc(C3=CCCC3)ccc2S1(=O)=O | 114% (active)
42 | C[C@@H]1CCCCO[C@@H](CN(C)C(=O)Nc2ccc(F)cc2)[C@H](C)CN([C@H](C)CO)C(=O)c2cc(NC(=O)Nc3cccc4ccccc34)ccc2O1 | 108% (active)

Row | SMILES | inhibition
43 | O=C(Nc1ccccc1)N1C[C@H]2[C@@H](c3ccccc31)[C@@H](CO)N2Cc1cocn1 | 65% (inactive)
44 | C[C@@H]1CN([C@H](C)CO)C(=O)Cc2cc(NC(=O)CCN3CCOCC3)ccc2O[C@H]1CN(C)CC1CC1 | 37.8% (inactive)
45 | COc1ccc(NC(=O)N(C)C[C@H]2OCCCC[C@@H](C)Oc3ccc(NC(=O)Nc4ccc5c(c4)OCO5)cc3C(=O)N([C@H](C)CO)C[C@@H]2C)cc1 | 9.34% (inactive)
46 | CCC(=O)N(C)C[C@H]1Oc2cc(C#CC3CCCC3)ccc2S(=O)(=O)N([C@H](C)CO)C[C@@H]1C | 86.4% (inactive)
47 | CCCC#Cc1ccc2c(c1)O[C@@H](CN(C)CCC)[C@@H](C)CN([C@H](C)CO)S2(=O)=O | 63.4% (inactive)
48 | COc1ccc(S(=O)(=O)N(C)C[C@@H]2OCCCC[C@H](C)Oc3ccc(NC(=O)Nc4ccccc4)cc3C(=O)N([C@@H](C)CO)C[C@H]2C)cc1 | 37.1% (inactive)
49 | C[C@H](CO)N1C[C@H](C)[C@H](CN(C)C(=O)C2CCCCC2)Oc2ncc(C#Cc3cccc(F)c3)cc2C1=O | 120% (active)
50 | CCCNC(=O)C[C@H]1CC[C@H]2[C@@H](COC[C@H](O)CN2C(=O)Nc2c(C)noc2C)O1 | -19.4% (inactive)
51 | CN(C)CC#Cc1ccc([C@H]2[C@H](CO)N3CCCCN(CC4CC4)C[C@@H]23)cc1 | -75.2% (inactive)
52 | N#C[C@@H]1[C@@H](c2ccc(-c3ccccc3F)cc2)[C@@H](CO)N1C(=O)C1CC1 | 71.7% (inactive)
53 | C[C@@H]1CCCCO[C@@H](CN(C)Cc2ccc(C(F)(F)F)cc2)[C@@H](C)CN([C@H](C)CO)C(=O)c2cc(NC(=O)Nc3ccccc3)ccc2O1 | 110% (active)
54 | O=C(CN1CCOCC1)N1CCCCN2[C@@H](CO)[C@H](c3ccc(/C=C/c4ccccc4)cc3)[C@@H]2C1 | 102% (active)
55 | CCCC#Cc1cnc2c(c1)C(=O)N([C@H](C)CO)C[C@H](C)[C@H](CN(C)C(=O)Cc1ccncc1)O2 | -5.16% (inactive)
56 | O=S(=O)(c1ccccc1)N1CC[C@@H]2[C@H]1c1cc(C#Cc3cccc(F)c3)ccc1N[C@@H]2CO | 102% (active)
57 | CCCC(=O)Nc1ccc2c(c1)OC[C@H](C)N(CCC)C[C@@H](C)[C@@H](OC)CN(C)C2=O | -74.1% (inactive)
58 | CCC(=O)N1CCCCN2[C@H](CO)[C@@H](c3ccc(-c4cccnc4)cc3)[C@H]2C1 | 88.7% (inactive)
59 | O=C(C[C@H]1C=C[C@H](NC(=O)Nc2ccccc2F)[C@@H](CO)O1)NCc1ccc(Cl)cc1 | 27.5% (inactive)
60 | C[C@H](CO)N1C[C@H](C)[C@H](CN(C)Cc2ccc(-c3ccccc3)cc2)Oc2ccc(NC(=O)Nc3ccc(F)cc3)cc2CC1=O | 100% (active)
61 | CC(=O)N1[C@@H](CO)[C@@H]2c3ccccc3N(S(=O)(=O)c3ccccc3)C[C@@H]21 | 17.9% (inactive)
